Reference: PubChem BioAssay (EPA / NIEHS)
Values joined by “and” are separate entries in the source; they are usually repeats but may differ in a detail not shown here. Identical values can stand only once. More than one record can exist for a structure, and the calls need not agree. Active and inactive are the calls of the source. Rule for the calls: active = hit-call score of the fitted dose curve at least 0.9, where 1 is the maximum; inactive = score below 0.9.

test: APR_HepG2_StressKinase_24hr: Apredica 24-hour HepG2 Assay for Stress Kinase (AID 2282922); conditions: HepG2 stress kinase (phospho-c-Jun) imaging, actives raise or lower the signal
Summary of the method: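 HepG2 cells exposed 24 hr to compound at 0.39–200 uM (10 concentrations, duplicate), 0.5% v/v DMSO final. Fixed in 3.7% formaldehyde, permeabilized with Triton X-100, immunolabeled for phospho-c-Jun with Hoechst 33342; HCS fluorescence imaging, bidirectional fit versus DMSO.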

Row | Structure (SMILES) | outcome
1 | CC(Oc1ccc(Cl)cc1Cl)C(=O)O (stereo not given) | inactive
2 | COc1cnc(OC)n2nc(NS(=O)(=O)c3c(OCC(F)F)cccc3C(F)(F)F)nc12 | inactive
3 | COC(=O)c1ccccc1C(=O)OC | inactive
4 | COP(N)(=O)SC (stereo not given) | inactive
5 | CCCCNC(=O)OCC#CI | inactive
6 | CCOP(=S)(OCC)SCn1c(=O)oc2cc(Cl)ccc21 | inactive
7 | COC(=O)C=C(C)OP(=O)(OC)OC | inactive
8 | Cc1ccc(-c2c(Cl)nc(C#N)n2S(=O)(=O)N(C)C)cc1 | inactive

test: APR_HepG2_p53Act_72hr: Apredica 72-hour HepG2 Assay for p53 Activation (AID 2282923); conditions: high-content imaging, actives raise or lower the signal;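 note: average cellular p53 protein immunofluorescence intensity in HepG2 cells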
Summary of the method: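 Cells were dosed for 72 hr with compounds at 0.39–200 uM in duplicate (final DMSO 0.5% v/v), then fixed in 3.7% formaldehyde, permeabilized with Triton X-100 and immunostained for p53 (Cy5) with Hoechst 33342 nuclear counterstain.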

Row | Structure (SMILES) | outcome | AC50
9 | CON(C)C(=O)Nc1ccc(Cl)c(Cl)c1 | inactive | 
10 | N#Cc1nn(-c2c(Cl)cc(C(F)(F)F)cc2Cl)c(N)c1S(=O)C(F)(F)F (stereo not given) | inactive | 
11 | CCOC(=O)C(Cl)Cc1cc(-n2nc(C)n(C(F)F)c2=O)c(F)cc1Cl (stereo not given) | inactive | 
12 | N#Cc1cc(Br)c(O)c(Br)c1 | inactive | 
13 | CCCC1COC(Cn2cncn2)(c2ccc(Cl)cc2Cl)O1 (stereo not given) | inactive | 
14 | CC(Oc1ccc(Cl)cc1Cl)C(=O)O (stereo not given) | inactive | 
15 | CO/C=C(/C(=O)OC)c1ccccc1Oc1cc(Oc2ccccc2C#N)ncn1 | inactive | 50.7 µM (active) and 53 µM (active) and 50.6 µM (active)
16 | OC(c1ccc(Cl)cc1)(c1cncnc1)c1ccccc1Cl (stereo not given) | inactive | 
17 | COc1cnc(OC)n2nc(NS(=O)(=O)c3c(OCC(F)F)cccc3C(F)(F)F)nc12 | inactive | 
18 | COC(=O)c1ccccc1C(=O)OC | inactive | 
19 | COc1nc(C)nc(NC(=O)NS(=O)(=O)c2ccccc2Cl)n1 | inactive | 
20 | COP(N)(=O)SC (stereo not given) | inactive | 
21 | Cc1cc(Cl)ccc1OCC(=O)O | inactive | 
22 | C=CCC1=C(C)C(OC(=O)C2C(C=C(C)C)C2(C)C)CC1=O (stereo not given) | inactive | 117 µM (active)
23 | CCCCNC(=O)OCC#CI | inactive | 
24 | CN(C)C(=S)SSC(=S)N(C)C | inactive | 
25 | CCOc1cc(Oc2ccc(C(F)(F)F)cc2Cl)ccc1[N+](=O)[O-] | inactive | 
26 | O=C(O)c1nc(Cl)ccc1Cl | inactive | 
27 | CCOP(=S)(OCC)SCn1c(=O)oc2cc(Cl)ccc21 | inactive | 
28 | CCCCNC(=O)n1c(NC(=O)OC)nc2ccccc21 | inactive | 
29 | COC(=O)C=C(C)OP(=O)(OC)OC | inactive | 
30 | Cc1ccc(-c2c(Cl)nc(C#N)n2S(=O)(=O)N(C)C)cc1 | inactive | 
31 | C#CCOS(=O)OC1CCCCC1Oc1ccc(C(C)(C)C)cc1 (stereo not given) | inactive | 
32 | COc1nc(C)nc(NC(=O)NS(=O)(=O)c2ccccc2CCC(F)(F)F)n1 | inactive | 
33 | CC1=C(C(=O)Nc2ccccc2)SCCO1 | inactive | 
